{"source": "PubChem BioAssay AID588497", "about": "(NMMLSC, 2011)", "note": "Screen size: about 360,000 compounds; about 780 (0.22%) were called active. Roughly 4% stayed inconclusive and do not appear here. Rule as the data show it: active = inhibition above about 35% (passing the limit was not always enough); inconclusive = no clear call, values can overlap the other calls. This excerpt belongs to a sample that is enriched for actives."}
{"system": "Botulinum neurotoxin type F light chain protease (Clostridium botulinum)", "assay": "BoNT/F light chain protease inhibitors, primary screen, biochemical, flow cytometry, MLPCN library (AID 588497); also: plate controls were buffer without enzyme for full effect and enzyme alone for no effect", "conditions": "Multiplex microsphere protease cleavage assay, at 10 µM, stronger effect = higher value"}
{"compound": "C=C1C(=O)[C@]23C[C@H]1CCC2[C@@]1(C)C(C[C@@H]3O)[C@](C)(C(=O)O)CC[C@@H]1O", "note": "(stereo partly drawn)", "inhibition": "6.7% (inactive)"}
{"compound": "CCOc1ccc(NC(=O)CC2NCCNC2=O)cc1", "note": "(stereo not drawn)", "inhibition": "-3.7% (inactive)"}
{"compound": "CC(C)Oc1cc(F)ccc1-c1cc(C(=O)Nc2cccc(Cl)c2)[nH]n1", "inhibition": "-7.1% (inactive)"}
{"compound": "Oc1ccccc1N1CCN(C(=S)NCc2ccccc2)CC1", "inhibition": "-13.6% (inactive)"}
{"compound": "CCN(CC)C(=O)CN(c1cccc(OC)c1)S(=O)(=O)c1ccc(C)cc1", "inhibition": "-9.7% (inactive)"}
{"compound": "Cc1cc(C)c(S(=O)(=O)NN=C2c3ccccc3[C@H]3Cc4csc[n+]4[C@@H]23)c(C)c1", "inhibition": "-7.5% (inactive)"}
{"compound": "Cc1c(NC(=O)c2coc(=O)c(Br)c2)c(=O)n(-c2ccccc2)n1C", "inhibition": "0.1% (inactive)"}
{"compound": "OC[C@@H]1CN(Cc2ccc(-c3ccccc3)cc2)C[C@H](n2cnc3c(NC4CCCC4)ncnc32)O1", "inhibition": "-4.6% (inactive)"}
{"compound": "Cc1ccc(NC(=O)c2ccco2)cc1", "inhibition": "-6% (inactive)"}
{"compound": "Cc1cc(Br)cn2c(Cc3cccc(F)c3)c(-c3cccc(Br)c3)nc12", "inhibition": "5.5% (inactive)"}
{"compound": "CCc1nc2c(OCc3ccc(Cl)cc3Cl)cccn2c1N(C)C(=O)C(C)C", "inhibition": "-7.2% (inactive)"}
{"compound": "OC(c1ccccc1)(c1ccccc1)C1CCN(CCCOc2ccccc2)CC1", "inhibition": "0.4% (inactive)"}
{"compound": "CCCCOCCCNC(=O)C[C@@H]1C[C@@]2(C(=O)OC)CCCCC=C2N(CCC2=CCCCC2)C1=O", "inhibition": "7.8% (inactive)"}
{"compound": "Cc1ccc(C(NC(=O)C2CCN(CCOc3ccc(Cl)cc3Cl)CC2)c2ccccn2)cc1", "note": "(stereo not drawn)", "inhibition": "4.2% (inactive)"}
{"compound": "O=C1C(Sc2cccc(F)c2)=C[C@@]2(O)CC[C@@H](O)[C@]1(Sc1cccc(F)c1)[C@H]2O", "inhibition": "-5.7% (inactive)"}
{"compound": "C[C@H]([C@@H](O)[C@@H](O)[C@@H](C)C(C)(C)C)[C@H]1CC[C@H]2C3CC[C@H]4C[C@H](OS(=O)(=O)O)[C@@H](OS(=O)(=O)O)C[C@]4(C)[C@H]3CC[C@]12C", "note": "(stereo partly drawn)", "inhibition": "7.2% (inactive)"}
{"compound": "CN(C)c1ccc(/C=C2\\NC(=S)N(Cc3ccccc3)C2=O)cc1", "inhibition": "35.7% (active)"}
{"compound": "CCC(c1nnnn1-c1ccc2c(c1)OCCO2)N1CCN(c2ccc(C(F)(F)F)cn2)CC1", "note": "(stereo not drawn)", "inhibition": "6.4% (inactive)"}
{"compound": "COc1nc(NC2CCCCC2)nc(N2CCCCCC2)n1", "inhibition": "8.2% (inactive)"}
{"compound": "CCOc1nnc(C)c2c(C)n(-c3cccc(Cl)c3)nc12", "inhibition": "46.5% (active)"}
{"compound": "COc1cncc(-c2cnc3sc(NCCc4ccccn4)nn23)c1", "inhibition": "-4.1% (inactive)"}
{"compound": "CCCCn1nnnc1C(c1cccc(OC)c1OC)N1CCN(C/C=C/c2ccccc2)CC1", "note": "(stereo not drawn)", "inhibition": "-4.8% (inactive)"}
{"compound": "CC(C)C[C@@H](COCc1ccc(Cl)cc1)N1CCN(C(=O)c2ccc(Cl)cc2Cl)CCC1=O", "inhibition": "-2.4% (inactive)"}
{"compound": "CNS(=O)(=O)c1cccc(C(=O)NC2CCCc3ccccc32)c1", "note": "(stereo not drawn)", "inhibition": "2.8% (inactive)"}
{"compound": "CC1Cc2ccccc2N1C1=CC(=O)CC(C)(C)C1", "note": "(stereo not drawn)", "inhibition": "-1.7% (inactive)"}
{"compound": "Cc1ccc2[nH]c(=O)c(CN(CCCN(C)C)C(=O)Nc3cccc(Cl)c3)cc2c1", "inhibition": "1% (inactive)"}
{"compound": "CCc1nc2c(OCc3ccc(C(F)(F)F)cc3)cccn2c1N(C)C(=O)CC(C)C", "inhibition": "0.4% (inactive)"}
{"compound": "CCN1CCN(C(C(=O)NC2CCCC2)c2cc3c(cc2[N+](=O)[O-])OCO3)CC1", "note": "(stereo not drawn)", "inhibition": "35.9% (active)"}
{"compound": "COc1cc(/C=C2\\SC(=S)N(Nc3ncc(C(F)(F)F)cc3Cl)C2=O)cc(OC)c1OC", "inhibition": "43.1% (active)"}
{"compound": "COc1ccccc1CNC(=O)C1Cc2ccccc2C(=O)O1", "note": "(stereo not drawn)", "inhibition": "40.9% (active)"}
{"compound": "CC(C)Cc1ccc(-c2cc3nc(NCc4cccc(Cl)c4)ccn3n2)cc1", "inhibition": "-1.6% (inactive)"}
{"compound": "CN(C(=O)CN1CCN(c2cc(-c3ccc(OCc4ccccc4)cc3)ncn2)CC1)c1ccccc1", "inhibition": "-2.5% (inactive)"}
{"compound": "COc1cc(F)ccc1-c1cc(C(=O)NCC2CCCCC2)[nH]n1", "inhibition": "-7.3% (inactive)"}
{"compound": "O=C(Nc1nnc(C2CC2)s1)c1ccccn1", "inhibition": "-19.8% (inactive)"}
{"compound": "CCCCCCCCN1C(=O)[C@H](CC(=O)NCc2cccc3ccccc23)C[C@@]2(C(=O)OC)CCCCC=C12", "inhibition": "-5.2% (inactive)"}
{"compound": "Cc1nc2c(OCc3ccc(Cl)cc3Cl)cccn2c1N(C)CC1CC1", "inhibition": "-6% (inactive)"}
{"compound": "CC12CCC(=O)C=C1CCC1C2C(O)CC2(C)C1CCC2(O)C(O)CO", "note": "(stereo not drawn)", "inhibition": "-2.7% (inactive)"}
{"compound": "Fc1cccc(Cc2c(-c3cccc(Cl)c3)nc3ccc(Br)cn23)c1", "inhibition": "12.2% (inactive)"}
{"compound": "COC(=O)C[n+]1cccc2ccccc21", "inhibition": "10% (inactive)"}
{"compound": "COc1ccc(-c2ccc(C(=O)NCCN3CCOCC3)c3occc23)c(C)c1", "inhibition": "-4.4% (inactive)"}
{"compound": "C=CCn1c(SCc2c(C)noc2C)nc2sc3c(c2c1=O)CCC(C)C3", "note": "(stereo not drawn)", "inhibition": "-1.6% (inactive)"}
{"compound": "COc1cccc(NC(=O)N2C3CCCC2CC(NC(C)=O)C3)c1", "note": "(stereo not drawn)", "inhibition": "28.5% (inactive)"}
{"compound": "CC=CCn1c(SCCCc2ccccc2)nc2c1c(=O)[nH]c(=O)n2C", "inhibition": "-3.4% (inactive)"}
{"compound": "CC(=O)Nc1cc(-c2ccc(N3CCN(C)CC3)cc2)cn2c(-c3ccc(F)cc3)cnc12", "inhibition": "-13.3% (inactive)"}
{"compound": "NC(c1csc(NC(=O)Nc2cccc(C(F)(F)F)c2)n1)C1CCCCC1", "note": "(stereo not drawn)", "inhibition": "-35.6% (inactive)"}
{"compound": "CC(=O)Nc1cccc(-c2cc(NC=O)c3ncc(-c4ccc(F)c(Cl)c4)n3c2)c1", "inhibition": "-9.5% (inactive)"}
{"compound": "Cn1c(Nc2ccccc2)cc(=O)n(C)c1=O", "inhibition": "35.2% (active)"}
{"compound": "NC(Cc1ccc(F)cc1)c1csc(Nc2nncc3ccccc23)n1", "note": "(stereo not drawn)", "inhibition": "-21.6% (inactive)"}
{"compound": "COc1ccccc1-c1cnn2c(N3CCOCC3)cc(C)nc12", "inhibition": "38.5% (active)"}
{"compound": "CC1=C(C(=O)N(C(C)C)C(C)C)CC(CC(=O)NCC2CCCCC2)C(=O)N1Cc1ccccc1", "note": "(stereo not drawn)", "inhibition": "-6.1% (inactive)"}
{"compound": "CC(=O)Nc1cc(-c2cccc(CO)c2)cn2c(-c3cccc(C(F)(F)F)c3)cnc12", "inhibition": "0.9% (inactive)"}
{"compound": "O=C(NCCc1c[nH]c2ccccc12)C1CCN(Cc2ccc(Br)cc2)CC1", "inhibition": "-27.7% (inactive)"}
{"compound": "Cc1cc(C(=O)NNC(=O)CCC2CCCCC2)c(C)o1", "inhibition": "0.3% (inactive)"}
{"compound": "CCC(C)(C(=O)NC1CCCCC1)N(C)C(=O)c1ccc2c(c1)OCO2", "note": "(stereo not drawn)", "inhibition": "4% (inactive)"}
{"compound": "COC(=O)[C@@]1(Sc2ccc(C)cc2)CC(=O)N(c2cccc(SC)c2)[C@@H]1c1ccccc1", "inhibition": "4.9% (inactive)"}
{"compound": "CC(C)Nc1nc(NCCOc2ccccc2Cl)c2sccc2n1", "inhibition": "-12.7% (inactive)"}
{"compound": "Nc1ccccc1Sc1cc(Cl)nnc1Cl", "inhibition": "82.9% (active)"}
{"compound": "Cc1cc(O)c(Sc2ccccc2)c(=O)o1", "inhibition": "-0.7% (inactive)"}
